Experimental data published in PubChem BioAssay.
Measured potencies and affinities stand elsewhere. The source made the active and inactive calls. Cut-off not given; nearly all actives show IC50 up to about 0.91 µM.

The compounds below were run against Calcium-dependent protein kinase 4 (Plasmodium falciparum (isolate 3D7)) (UniProt Q8IBS5) (assay: PfCDPK4 kinase inhibitors, biochemical, TCAMS library (AID 1159588)). Conditions: recombinant PfCDPK4, Kinase-Glo ATP depletion luminescence.
Calcium-dependent protein kinase 4 (Plasmodium falciparum (isolate 3D7)), sequence (Q8IBS5 whole entry, looked up): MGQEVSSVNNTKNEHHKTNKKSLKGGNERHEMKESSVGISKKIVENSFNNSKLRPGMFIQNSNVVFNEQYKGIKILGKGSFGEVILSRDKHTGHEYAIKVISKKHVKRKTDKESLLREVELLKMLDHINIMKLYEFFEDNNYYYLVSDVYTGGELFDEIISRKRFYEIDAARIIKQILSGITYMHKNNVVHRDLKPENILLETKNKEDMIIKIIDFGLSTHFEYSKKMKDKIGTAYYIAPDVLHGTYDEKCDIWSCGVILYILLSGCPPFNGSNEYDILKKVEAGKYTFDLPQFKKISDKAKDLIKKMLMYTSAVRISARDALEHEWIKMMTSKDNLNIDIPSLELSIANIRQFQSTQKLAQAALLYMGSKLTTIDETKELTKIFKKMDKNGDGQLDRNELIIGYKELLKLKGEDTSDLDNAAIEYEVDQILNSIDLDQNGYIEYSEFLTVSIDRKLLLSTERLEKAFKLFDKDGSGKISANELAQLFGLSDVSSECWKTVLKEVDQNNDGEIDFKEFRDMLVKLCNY

outcome, inactive:
COc1ccc2nc(C)cc(NN=Cc3ccc(F)cc3)c2c1
CCOC(=O)C1=C(C)NC2=C(C(=O)C(C(=O)OC)C(C)C2)C1c1cc(Br)c(OCC)c(OC)c1 (configuration not stated)
COc1ccc2nccc([C@@H](O)CN3CCC(NC(=O)c4ccc(Oc5ccccc5)cc4)CC3)c2c1
O=C1Nc2cccc3c2C1(CCCCN1CCC(c2c(-c4ccccc4)[nH]c4ccccc24)CC1)CCC3 (configuration not stated)
Cc1[nH]c(C)c(C2CCC(c3ccc(Cl)cc3)CC2)c(=O)c1Cl (configuration not stated)
NC(=S)Cc1ccc2c(c1)OCO2
CCN(CC)CCCSc1ccc(-c2ccc(SCCCN(CC)CC)cc2)cc1
